The text below walks through data of PubChem BioAssay (Tox21).

Experiment [1] can be described thus: qHTS assay to identify small molecule antagonists of the retinoid-related orphan receptor gamma (ROR-gamma) signaling pathway - cell viability counter screen (AID 1159520). Also: nearly all actives have a fitted effect of over 50% in size. Also: potency is read from the fitted curve at half-maximal effect. Put shortly:
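Tet-on ROR gamma CHO cells (1,000/well) were plated 4 hr, given compounds in DMSO for 2 hr at 37 C, then induced with 1 uM final doxycycline for 16 hr. Viability was read as ATP by CellTiter-Glo luminescence after 30 min.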

Experiment [2] is described as follows: qHTS assay to identify small molecule agonists of the AP-1 signaling pathway - cell viability counter screen (AID 1159525; calls by dose curve; also: nearly all actives have a fitted effect of over 55% in size). Put shortly:
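ME-180 AP-1-bla, 2500 cells/well, Opti-MEM + 0.5% dialyzed FBS; overnight 37 °C; cpd 15-pt titration, 5 h 37 °C; CellTiter-Glo 30 min RT; luminescence read; normalised to TOAB and DMSO controls.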

A short description of experiment [3]: qHTS assay to identify small molecule agonists of the AP-1 signaling pathway (AID 1159526; calls by dose curve).
Experiment [4] addresses Retinoic acid receptor RXR-alpha (Homo sapiens) (UniProt P19793). The experiment is described as follows: qHTS assay to identify small molecule agonists of the RXR signaling pathway (AID 1159527; calls by dose curve; also: nearly all actives have a fitted effect of over 35% in size). Put shortly: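 Cells plated at 2,000/well, rested 5 hr at 37 C, pin-dosed with DMSO compound solutions, incubated 16 hr, then loaded with B/G FRET substrate for 2 hr at RT before dual-emission fluorescence reading.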

Experiment [5] in a line: qHTS assay to identify small molecule agonists of the RXR signaling pathway - cell viability counter screen (AID 1159529).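 Also: HEK 293T cells carrying an RXR-alpha UAS beta-lactamase reporter; series mostly up to about 77 µM; nearly all actives have a fitted effect of over 50% in size.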 Summed up:
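Steps: seed RXR-alpha-UAS-bla HEK 293T cells in assay medium containing 2% charcoal-stripped FBS; incubate 5 hr; add compounds in DMSO; incubate 16 hr at 37 C; after the bla read, add CellTiter-Glo and read luminescence at 30 min.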

Experiment [6] can be described thus: qHTS assay to identify small molecule antagonists of the retinoid acid receptor (RAR) signaling pathway - cell viability counter screen (AID 1159551). Also: nearly all actives have a fitted effect of over 35% in size. Also: potency is read from the fitted curve at half-maximal effect. Put shortly:
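Following overnight attachment, C3RL4 reporter cells received DMSO-dissolved compounds and then retinol (1 uM final). Six hours later at 37 C, ATP content was measured by CellTiter-Glo luminescence.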

Experiment [7] can be described thus: qHTS assay to identify small molecule antagonists of the retinoic acid receptor (RAR) signaling pathway (AID 1159552; also: nearly all actives have a fitted effect of over 50% in size; also: potency is read from the fitted curve at half-maximal effect). Put shortly: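 Retinol at 1 uM final stimulated RARE-luciferase expression in C3RL4 cells exposed to test compounds for 6 hr at 37 C. Reduced luminescence, read 30 min after detection reagent, indicated pathway antagonism.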
Experiment [8] in a line: qHTS assay to identify small molecule agonists of the peroxisome proliferator-activated receptor delta (PPARd) signaling pathway - cell viability counter screen (AID 743211). Also: potency is read from the fitted curve at half-maximal effect; nearly all actives have a fitted effect of over 55% in size. Summed up: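 Counter screen for cytotoxicity run in parallel with the PPARd reporter screen. Beta-lactamase reporter HEK293H cells exposed to compounds 17 h; ATP-based CellTiter-Glo luminescence quantified viability.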

A short description of experiment [9]: qHTS assay to identify small molecule agonists of the farnesoid-X-receptor (FXR) signaling pathway - cell viability counter screen (AID 743218). Also: nearly all actives have a fitted effect of over 45% in size. Also: potency is read from the fitted curve at half-maximal effect. Put shortly:
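In GeneBLAzer FXR-UAS-bla HEK 293T cells, compounds act for 16 h at 37 C. Cell viability is then scored in the reporter wells by CellTiter-Glo, 30 min at RT, luminescence.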

Experiment [10] in a line: qHTS assay to identify small molecule antagonists of the farnesoid-X-receptor (FXR) signaling pathway - cell viability counter screen (AID 743221; active = well fitted cell-killing curve with a large enough effect in the repeat runs, not every such curve was filed as active; also: nearly all actives have a fitted effect of over 50% in size; also: potency is read from the fitted curve at half-maximal effect). Put shortly: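 Multiplexed counter screen: viability of FXR-bla HEK 293T cells under agonist stimulation by chenodeoxycholic acid (50 uM, final) and test compound for 16 h at 37 C, measured by CellTiter-Glo luminescence in the reporter wells.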

Experiment [11] in a line: qHTS assay to identify small molecule agonists of the vitamin D receptor (VDR) signaling pathway - cell viability counter screen (AID 743224). Summed up:
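VDR-bla cell line, quantitative HTS format; 16 h compound incubation (37C, 5% CO2); ATP-based CellTiter-Glo luminescence measured in the reporter assay wells.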

Experiment [12] can be described thus: qHTS assay to identify small molecule antagonists of the vitamin D receptor (VDR) signaling pathway - cell viability counter screen (AID 743225). Also: nearly all actives have a fitted effect of over 50% in size. Also: potency is read from the fitted curve at half-maximal effect. Summed up: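 HEK293T VDR-bla; cpd + 1a,25-(OH)2D3 3 nM final, 16 h 37C/5% CO2; B/G FRET substrate 2 h RT; then CellTiter-Glo 30 min RT, luminescence.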
In experiment [13] the target is Nuclear receptor ROR-gamma (Homo sapiens) (UniProt P51449). The experiment is described as follows: qHTS assay to identify small molecule antagonists of the retinoid-related orphan receptor gamma (ROR-gamma) signaling pathway (AID 1159521; also: nearly all actives have a fitted effect of over 50% in size; also: potency is read from the fitted curve at half-maximal effect). Put shortly: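 Cells were plated, rested 4 h at 37 C, exposed to compounds for 2 h, then given 1 uM final doxycycline hyclate to induce RORγ expression. After 16 h, ONE-Glo luminescence from the ROR response element reporter was measured.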

Experiment [14] deals with Peroxisome proliferator-activated receptor delta (Homo sapiens) (UniProt Q03181). The experiment is described as follows: qHTS assay to identify small molecule agonists of the peroxisome proliferator-activated receptor delta (PPARd) signaling pathway (AID 743212; calls by dose curve). Put shortly:
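GeneBLAzer PPARd UAS-bla HEK293H cells (beta-lactamase reporter under UAS control), plated and rested 5 h at 37 C, then exposed to compounds in DMSO at 37 C; LiveBLAzer B/G FRET substrate added, 2 h room temperature, fluorescence read.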

Experiment [15] in a line: qHTS assay to identify small molecule antagonists of the peroxisome proliferator-activated receptor delta (PPARd) signaling pathway - cell viability counter screen (AID 743213). Put shortly:
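CellTiter-Glo was added to PPARd-bla HEK293H wells following 17 h compound treatment in the presence of 300 nM L165041. Luminescence was recorded after 30 min at room temperature.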

Experiment [16] concerns the target Bile acid receptor (Homo sapiens) (UniProt Q96RI1). As to the kind of experiment: qHTS assay to identify small molecule antagonists of the farnesoid-X-receptor (FXR) signaling pathway (AID 743217; active = well fitted inhibition curve with a large enough effect in the signal ratio in the repeat runs, not every such curve was filed as active; the % refers to the signal ratio). Summed up: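 Beta-lactamase reporter under UAS control in HEK 293T cells; compound exposure 16 h at 37 °C in the presence of chenodeoxycholic acid (50 uM final); signal from B/G FRET substrate after 2 h at room temperature.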

For experiment [17] the target is unchanged. As to the kind of experiment: qHTS assay to identify small molecule agonists of the farnesoid-X-receptor (FXR) signaling pathway (AID 743220; active = well fitted activation curve with a large enough effect in the signal ratio in the repeat runs, not every such curve was filed as active; the % refers to the signal ratio). Put shortly: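 Beta-lactamase reporter under UAS control in GeneBLAzer FXR HEK 293T cells (5000/well) measured with LiveBLAzer FRET substrate after 2 h at room temperature. Compound exposure lasted 16 h at 37C.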

Inconclusive results are not listed. Values without a mark were called inactive. The source made the active and inactive calls. Unless noted, calls follow the shape of the dose curve; as a rule, active = well fitted curve in the direction sought with a large enough effect in the repeat runs; inconclusive = weak or mixed curves; inactive = no such curve, though single readings can be large; an effect the other way counts as inactive or inconclusive.

Sequence of Retinoic acid receptor RXR-alpha (Homo sapiens) (P19793 whole entry, looked up): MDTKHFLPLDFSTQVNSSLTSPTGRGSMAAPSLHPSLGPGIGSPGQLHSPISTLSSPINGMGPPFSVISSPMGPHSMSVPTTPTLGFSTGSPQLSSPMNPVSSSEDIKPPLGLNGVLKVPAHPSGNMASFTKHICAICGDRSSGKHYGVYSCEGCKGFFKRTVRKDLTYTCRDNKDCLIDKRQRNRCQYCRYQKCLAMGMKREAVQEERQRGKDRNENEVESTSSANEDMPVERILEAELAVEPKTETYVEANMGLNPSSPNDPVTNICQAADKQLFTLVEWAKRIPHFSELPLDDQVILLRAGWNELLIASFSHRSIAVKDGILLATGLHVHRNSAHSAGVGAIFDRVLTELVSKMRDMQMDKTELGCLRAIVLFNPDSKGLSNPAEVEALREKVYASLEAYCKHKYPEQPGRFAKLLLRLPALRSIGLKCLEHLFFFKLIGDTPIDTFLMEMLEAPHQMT
Sequence of Bile acid receptor (Homo sapiens) (Q96RI1 whole entry, looked up): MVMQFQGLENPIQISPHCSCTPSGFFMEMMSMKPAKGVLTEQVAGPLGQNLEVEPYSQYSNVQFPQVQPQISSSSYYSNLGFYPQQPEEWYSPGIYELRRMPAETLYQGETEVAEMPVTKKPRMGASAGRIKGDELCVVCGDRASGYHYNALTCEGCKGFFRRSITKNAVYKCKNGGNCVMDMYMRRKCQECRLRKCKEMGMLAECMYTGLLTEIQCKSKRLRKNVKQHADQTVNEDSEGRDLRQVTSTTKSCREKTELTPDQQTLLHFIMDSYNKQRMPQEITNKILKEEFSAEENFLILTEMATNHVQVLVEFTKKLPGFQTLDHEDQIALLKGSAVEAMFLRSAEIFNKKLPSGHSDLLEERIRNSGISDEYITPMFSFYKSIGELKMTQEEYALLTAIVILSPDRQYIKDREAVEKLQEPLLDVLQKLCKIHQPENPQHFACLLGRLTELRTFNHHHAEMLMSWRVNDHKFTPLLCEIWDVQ
Sequence of Peroxisome proliferator-activated receptor delta (Homo sapiens) (Q03181 whole entry, looked up): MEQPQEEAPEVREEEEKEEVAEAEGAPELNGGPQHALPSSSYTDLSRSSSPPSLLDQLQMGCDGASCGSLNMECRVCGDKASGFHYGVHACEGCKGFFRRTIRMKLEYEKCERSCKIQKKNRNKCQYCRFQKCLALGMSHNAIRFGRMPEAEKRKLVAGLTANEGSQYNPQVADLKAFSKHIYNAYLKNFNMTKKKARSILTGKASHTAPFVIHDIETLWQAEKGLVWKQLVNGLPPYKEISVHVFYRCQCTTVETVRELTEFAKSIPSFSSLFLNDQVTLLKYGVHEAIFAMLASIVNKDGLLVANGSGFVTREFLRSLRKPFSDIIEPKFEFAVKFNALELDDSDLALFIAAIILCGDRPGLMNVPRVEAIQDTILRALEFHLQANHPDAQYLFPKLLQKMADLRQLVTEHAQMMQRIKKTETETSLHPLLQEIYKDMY

With `O=C1CCC(=O)N1`, the Potency result in experiment [1], in experiment [2], in experiment [3], in experiment [4], in experiment [5] and in experiment [6] was “inactive” throughout.
With `C=Cc1ccncc1`, the Potency entry in [1], in experiment [2], in experiment [3], in experiment [4], in [5] and in [6] was “inactive” each time. Besides, in [7], the Potency result is “inactive”.
With `O=c1[nH]cccc1O`, the Potency result in experiment [1], in [2], in experiment [3], in experiment [4], in experiment [5] and in [6] was “inactive” each time. Also, the Potency entry in experiment [7] was “inactive”.
For `CSc1nnc(C(C)(C)C)c(=O)[nH]1`, the Potency result in [1], in [2], in experiment [3], in experiment [4], in experiment [5] and in experiment [6] was “inactive” each time.
As for `O=C(Nc1ccc([N+](=O)[O-])cc1)Nc1ccc([N+](=O)[O-])cc1` (tested in a mixture with another compound), the Potency result in experiment [1], in [2], in experiment [3], in [4] and in experiment [6] was “inactive” throughout.
Take `NC(=O)c1ccccc1Cl`: the Potency result in [1], in [2], in experiment [3], in experiment [4], in experiment [5] and in experiment [6] was “inactive” throughout.
For `[Cl][Sc]([Cl])[Cl]`, the Potency result in [1], in [2], in experiment [3], in experiment [4] and in [6] was “inactive” each time.
For the molecule `Oc1ccc2c(c1)CCC2`, the Potency entry in experiment [1], in experiment [2], in [3], in [4], in experiment [5] and in experiment [6] was “inactive” throughout. For the same molecule, the Potency entry in experiment [7] is “inactive”.
Turning to `Nc1c(Br)cc([N+](=O)[O-])cc1Br`, the Potency entry in experiment [1], in [2], in experiment [3], in [4], in experiment [5] and in experiment [6] was “inactive” each time. The Potency result in [7] was “inactive”.
As to `CC/C=C(\C)C=O`, the Potency entry in experiment [1], in experiment [2], in [3], in experiment [4], in experiment [5] and in experiment [6] was “inactive” each time.
Take `COc1cc(/C=C/C(=O)CC(=O)/C=C/c2ccc(O)c(OC)c2)ccc1O`: the Potency in [8] was 34.9 µM (active); in experiment [9], 24.7 µM (active); in experiment [10], 43.9 µM (active); in experiment [11] it was 49.3 µM (active); in [12], 49.3 µM (active); in experiment [1], 48.9 µM (active). Moreover, the Potency in [13] was 61.5 µM (active). The Potency entry in experiment [7] was “inactive”.
Regarding `CCOC(=O)OC(=O)OCC`, the Potency result in experiment [1], in experiment [2], in [3], in experiment [4], in experiment [5] and in experiment [6] was “inactive” throughout. Further, the Potency entry in experiment [7] is “inactive”.
For `O=C(c1ccccc1)c1ccc(Cl)cc1`, the Potency result in [1], in [6] and in [7] was “inactive” throughout. The Potency in experiment [13] is 68.6 µM (active).
Regarding `Nc1cc([N+](=O)[O-])ccc1Cl`, the Potency result in [1], in [2], in experiment [3], in experiment [4], in [5] and in experiment [6] was “inactive” each time.
In the case of `COc1ccc(OC)c(N=Nc2c(O)ccc3ccccc23)c1`, the figures for the Potency in [1] and in experiment [6] were 30.6 µM (active) and 17.2 µM (active), respectively. The Potency result in experiment [13] and in [7] was “inactive” throughout.
For `COc1cc([C@@H]2c3cc4c(cc3[C@@H](O[C@@H]3O[C@@H]5CO[C@@H](C)O[C@H]5[C@H](O)[C@H]3O)[C@H]3COC(=O)[C@H]23)OCO4)cc(OC)c1O`, the molecule was classed as inactive in experiment [14] and in [17]. In addition, the Potency was 21.6 µM (active) in [15], 21.6 µM (active) in [11], 27 µM (active) in experiment [13] and 67.8 µM (active) in experiment [7]. The Potency entry in [16], in [9], in experiment [10], in experiment [12], in experiment [1] and in experiment [6] was “inactive” in each case.
With `C=CC(=O)O[C@H]1C[C@@H]2CC[C@@]1(C)C2(C)C`, the Potency result in experiment [1], in experiment [2], in experiment [3], in experiment [4], in [5] and in experiment [6] was “inactive” in each case. For the same molecule, the Potency result in [7] was “inactive”.
For `Cc1ccc(C2OC[C@@H]3OC(c4ccc(C)cc4)O[C@H]([C@H](O)CO)[C@@H]3O2)cc1` (some centres not stated), the Potency entry in [1], in experiment [2], in [3], in experiment [4], in [6] and in experiment [7] was “inactive” each time.
As to `CC1=CC[C@@H](C(C)(C)O)CC1`, the Potency result in experiment [1], in experiment [2], in experiment [3], in [4], in experiment [5] and in experiment [6] was “inactive” throughout.
